PubChem BioAssay AID1159580 (chemical genetic matrix, 2015)
Values joined by “and” are separate entries in the source; they are usually repeats but may differ in a detail not shown here. Identical values can stand only once. Among all 5,500 compounds or so, about 2,000 (36%) were called active. Roughly 18% stayed inconclusive and do not appear here. No stated cut-off is given here; in the data, active means normalized growth mostly below about 0.91 (no sharp cut-off); inconclusive means no clear call, values can overlap the other calls; inactive means mostly above about 0.92. The list shows a part of the results.

Experiment: chemical genetic growth profiling, strain panel (AID 1159580);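 further: tested at 20 µM; growth read once vehicle control cultures reached saturation at 30 °C; 1 = growth at the plate median or of vehicle wells; lower values mean less growth of the strain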
Settings: growth OD
[1] = S. cerevisiae deletion strains, locus YBR021W, strain FUR4, hits give low values
[2] = S. cerevisiae deletion strains, locus YBR229C, strain ROT2, hits give low values
[3] = S. cerevisiae deletion strains, locus YCL029C, strain bik1, hits give low values
[4] = S. cerevisiae deletion strains, locus YDL035C, strain GPR1, hits give low values
[5] = S. cerevisiae deletion strains, locus YDL074C, strain BRE1, hits give low values
[6] = S. cerevisiae deletion strains, locus YDL101C, strain DUN1, hits give low values
[7] = S. cerevisiae deletion strains, locus YDL134C, strain PPH21, hits give low values
[8] = S. cerevisiae deletion strains, locus YDL185W, strain tfp1, hits give low values
[9] = S. cerevisiae deletion strains, locus YDL192W, strain arf1, hits give low values
[10] = S. cerevisiae deletion strains, locus YDR101C, strain arx1, hits give low values
[11] = S. cerevisiae deletion strains, locus YDR150W, strain NUM1, hits give low values
[12] = S. cerevisiae deletion strains, locus YDR162C, strain NBP2, hits give low values
[13] = S. cerevisiae deletion strains, locus YDR318W, strain mcm21, hits give low values
[14] = S. cerevisiae deletion strains, locus YDR388W, hits give low values
[15] = S. cerevisiae deletion strains, locus YDR502C, strain sam2, hits give low values
[16] = S. cerevisiae deletion strains, locus YEL061C, strain CIN8, hits give low values
[17] = S. cerevisiae deletion strains, locus YER110C, hits give low values
[18] = S. cerevisiae deletion strains, locus YER155C, strain BEM2, hits give low values
[19] = S. cerevisiae deletion strains, locus YER167W, strain BCK2, hits give low values
[20] = S. cerevisiae deletion strains, locus YGL078C, strain dbp3, hits give low values
[21] = S. cerevisiae deletion strains, locus YGL086W, strain mad1, hits give low values
[22] = S. cerevisiae deletion strains, locus YGL248W, strain PDE1, hits give low values
[23] = S. cerevisiae deletion strains, locus YGR135W, strain pre9, hits give low values
[24] = S. cerevisiae deletion strains, locus YGR229C, strain SMI1, hits give low values
[25] = S. cerevisiae deletion strains, locus YGR252W, strain gcn5, hits give low values
[26] = S. cerevisiae deletion strains, locus YHR030C, strain SLT2, hits give low values
[27] = S. cerevisiae deletion strains, locus YHR079C, strain IRE1 (second series), hits give low values
[28] = S. cerevisiae deletion strains, locus YHR079C, strain IRE1, hits give low values
[29] = S. cerevisiae deletion strains, locus YHR094C, strain hxt1, hits give low values
[30] = S. cerevisiae deletion strains, locus YHR129C, strain ARP1, hits give low values
[31] = S. cerevisiae deletion strains, locus YHR200W, strain rpn10, hits give low values
[32] = S. cerevisiae deletion strains, locus YIL066C, strain RNR3, hits give low values
[33] = S. cerevisiae deletion strains, locus YIL073C, strain SPO22, hits give low values
[34] = S. cerevisiae deletion strains, locus YIL125W, strain kgd1, hits give low values
[35] = S. cerevisiae deletion strains, locus YIR030C, strain dcg1, hits give low values
[36] = S. cerevisiae deletion strains, locus YJL095W, strain BCK1, hits give low values
[37] = S. cerevisiae deletion strains, locus YJL134W, strain LCB3, hits give low values
[38] = S. cerevisiae deletion strains, locus YJL168C, strain set2, hits give low values
[39] = S. cerevisiae deletion strains, locus YJL187C, strain SWE1 (second series), hits give low values
[40] = S. cerevisiae deletion strains, locus YJR043C, strain POL32, hits give low values
[41] = S. cerevisiae deletion strains, locus YJR066W, strain TOR1, hits give low values
[42] = S. cerevisiae deletion strains, locus YKL009W, strain mrt4, hits give low values
[43] = S. cerevisiae deletion strains, locus YKL068W, hits give low values
[44] = S. cerevisiae deletion strains, locus YKL085W, strain MDH1 (second series), hits give low values
[45] = S. cerevisiae deletion strains, locus YKL085W, strain MDH1, hits give low values
[46] = S. cerevisiae deletion strains, locus YKR001C, strain vps1, hits give low values
[47] = S. cerevisiae deletion strains, locus YLR039C, strain RIC1, hits give low values
[48] = S. cerevisiae deletion strains, locus YLR058C, strain SHM2, hits give low values
[49] = S. cerevisiae deletion strains, locus YLR102C, strain apc9, hits give low values
[50] = S. cerevisiae deletion strains, locus YLR113W, strain HOG1, hits give low values
[51] = S. cerevisiae deletion strains, locus YLR262C, strain YPT6, hits give low values
[52] = S. cerevisiae deletion strains, locus YLR268W, strain sec22, hits give low values
[53] = S. cerevisiae deletion strains, locus YLR330W, strain CHS5, hits give low values
[54] = S. cerevisiae deletion strains, locus YLR342W, strain FKS1 (second series), hits give low values
[55] = S. cerevisiae deletion strains, locus YLR371W, strain rom2, hits give low values
[56] = S. cerevisiae deletion strains, locus YLR418C, strain cdc73, hits give low values
[57] = S. cerevisiae deletion strains, locus YML016C, strain PPZ1, hits give low values
[58] = S. cerevisiae deletion strains, locus YML032C, strain rad52, hits give low values
[59] = S. cerevisiae deletion strains, locus YML124C, strain tub3, hits give low values
[60] = S. cerevisiae deletion strains, locus YMR078C, strain ctf18, hits give low values
[61] = S. cerevisiae deletion strains, locus YMR223W, strain ubp8, hits give low values
[62] = S. cerevisiae deletion strains, locus YMR263W, strain SAP30, hits give low values
[63] = S. cerevisiae deletion strains, locus YMR307W, strain GAS1, hits give low values
[64] = S. cerevisiae deletion strains, locus YNL067W, strain RPL9B, hits give low values
[65] = S. cerevisiae deletion strains, locus YNL183C, strain NPR1, hits give low values
[66] = S. cerevisiae deletion strains, locus YNL233W, strain BNI4, hits give low values
[67] = S. cerevisiae deletion strains, locus YNL250W, strain rad50, hits give low values
[68] = S. cerevisiae deletion strains, locus YNL271C, strain bni1, hits give low values
[69] = S. cerevisiae deletion strains, locus YNL298W, strain CLA4, hits give low values
[70] = S. cerevisiae deletion strains, locus YNL307C, strain MCK1, hits give low values
[71] = S. cerevisiae deletion strains, locus YNL322C, strain KRE1, hits give low values
[72] = S. cerevisiae deletion strains, locus YNR052C, strain pop2, hits give low values
[73] = S. cerevisiae deletion strains, locus YOL012C, strain htz1
[74] = S. cerevisiae deletion strains, locus YOL147C, strain pex11, hits give low values
[75] = S. cerevisiae deletion strains, locus YOR061W, strain CKA2, hits give low values
[76] = S. cerevisiae deletion strains, locus YOR069W, strain VPS5, hits give low values
[77] = S. cerevisiae deletion strains, locus YOR136W, strain idh2, hits give low values
[78] = S. cerevisiae deletion strains, locus YOR144C, strain elg1, hits give low values
[79] = S. cerevisiae deletion strains, locus YOR184W, strain ser1, hits give low values
[80] = S. cerevisiae deletion strains, locus YOR231W, strain MKK1, hits give low values
[81] = S. cerevisiae deletion strains, locus YOR316C, strain cot1, hits give low values
[82] = S. cerevisiae deletion strains, locus YPL256C, strain CLN2, hits give low values
[83] = S. cerevisiae deletion strains, locus YPR119W, strain clb2, hits give low values
[84] = S. cerevisiae deletion strains, locus YPR141C, strain kar3, hits give low values
[85] = S. cerevisiae deletion strains, locus YPR163C, strain tif3, hits give low values
[86] = S. cerevisiae deletion strains, locus YPR167C, strain met16, hits give low values
[87] = S. cerevisiae deletion strains, strain wtn01, hits give low values

Measured: normalized growth

CO[C@H]1[C@H](O)[C@@H](O[C@H]2CC[C@]3(C=O)C4CC[C@]5(C)[C@@H](C6=CC(=O)OC6)CC[C@]5(O)C4CC[C@@H]3C2)O[C@@H](C)[C@@H]1O (some centres undefined)
inactive: S. cerevisiae deletion strains, locus YAL013W, strain DEP1, hits give low values 0.982 | [1] 1.01 | [2] 0.959 | [3] 0.993 | [4] 0.986 | [5] 1.01 | [6] 0.973 | [7] 0.986 | [8] 0.989 | [9] 0.99 | [10] 1 | [11] 0.966 | [12] 0.978 | [13] 1.01 | [14] 0.999 | [15] 0.992 | [16] 0.984 | [17] 0.973 | [18] 0.997 | [19] 0.995 | [20] 0.986 | [21] 0.989 | [22] 0.973 | S. cerevisiae deletion strains, locus YGR078C, strain PAC10, hits give low values 1 | [23] 1 | [24] 0.996 | [25] 0.999 | [26] 0.987 and 0.975 | [27] 0.99 | [28] 0.965 | [29] 0.988 | [30] 0.996 | [31] 0.999 | [32] 0.968 | [33] 0.994 | [34] 0.98 | [35] 0.982 | [36] 1.04 and 0.973 | [37] 0.981 | [38] 0.992 | [39] 0.99 | [40] 1.01 | [41] 0.972 | S. cerevisiae deletion strains, locus YJR075W, strain HOC1, hits give low values 0.998 | [42] 0.943 | [43] 0.994 | [44] 0.98 | [45] 0.98 | S. cerevisiae deletion strains, locus YKL190W, strain CNB1, hits give low values 0.991 | [46] 0.993 | [47] 0.969 | [48] 0.965 | [49] 0.994 | [50] 0.975 | [51] 0.972 | [52] 1.05 | [53] 0.982 | [54] 0.998 | [55] 0.979 | [56] 1 | [57] 0.987 | [58] 1.01 | [59] 0.989 | [60] 0.993 | [61] 0.977 | [62] 0.987 | [63] 0.981 | [64] 1.01 | S. cerevisiae deletion strains, locus YNL128W, strain TEP1, hits give low values 0.969 | S. cerevisiae deletion strains, locus YNL153C, strain GIM3, hits give low values 0.994 | [65] 0.903 | [66] 0.999 | [67] 0.969 | [68] 1 | [69] 0.992 | [70] 0.993 | [71] 0.989 | [72] 1.01 | S. cerevisiae deletion strains, locus YOL006C, strain TOP1, hits give low values 1.01 | [73] 0.939 | [74] 0.998 | [75] 0.968 | [76] 0.988 | [77] 0.986 | [78] 0.998 | [79] 0.981 | [80] 0.957 | [81] 0.985 | S. cerevisiae deletion strains, locus YPL055C, strain LGE1, hits give low values 0.979 | S. cerevisiae deletion strains, locus YPL241C, strain CIN2, hits give low values 0.992 | [82] 0.948 | [83] 0.989 | [84] 0.983 | [85] 1 | [86] 0.992 | [87] 0.996 | S. cerevisiae strains, strain wild type, hits give low values 0.978

C[C@H]1OC(O[C@H]2[C@@H](O)CC(O[C@H]3[C@@H](O)C[C@H](O[C@H]4CC[C@]5(C)C6CC[C@]7(C)[C@@H](C8=CC(=O)OC8)[C@@H](O)C[C@]7(O)[C@@H]6CC[C@@H]5C4)O[C@@H]3C)O[C@@H]2C)C[C@H](O)C1O (some centres undefined)
inactive: [1] 0.986 | [2] 1.01 | [3] 0.989 | [4] 0.992 | [5] 1.01 | [6] 1 | [7] 1.01 | [8] 0.981 | [9] 0.988 | [10] 0.991 | [11] 1.02 | [12] 1 | [13] 1.01 | [14] 0.999 | [15] 0.987 | [16] 0.999 | [17] 0.986 | [18] 0.985 | [19] 0.99 | [20] 0.981 | [21] 0.965 | [22] 1.01 | [23] 1.01 | [24] 0.998 | [25] 1.02 | [26] 1 and 1.03 | [27] 0.998 | [28] 1.03 | [29] 0.989 | [30] 0.999 | [31] 1 | [32] 1 | [33] 1.01 | [34] 0.981 | [35] 0.989 | [36] 1.01 and 1 | [37] 1 | [38] 0.996 | [39] 1.02 | [40] 1.01 | [41] 0.965 | [42] 0.927 | [43] 0.994 | [44] 0.988 | [45] 0.988 | [46] 0.986 | [47] 1.06 | [48] 1 | [49] 0.99 | [50] 0.975 | [51] 1.04 | [52] 0.99 | [53] 0.994 | [54] 1.02 | [55] 0.989 | [56] 0.998 | [57] 1.01 | [58] 1.01 | [59] 1 | [60] 1 | [61] 1.01 | [62] 1.01 | [63] 1.05 | [64] 1.01 | [65] 0.989 | [66] 0.995 | [67] 0.983 | [68] 0.99 | [69] 0.989 | [70] 0.993 | [71] 1.01 | [72] 0.999 | [73] 1.48 | [74] 0.984 | [75] 1.01 | [76] 0.995 | [77] 0.98 | [78] 0.995 | [79] 0.983 | [80] 0.995 | [81] 0.994 | [82] 1.03 | [83] 0.996 | [84] 0.99 | [85] 0.995 | [86] 0.994 | [87] 0.98
